# PubChem BioAssay (NCATS)
# Results filed as inconclusive are left out. A call without a number means that no potency is given here. Calls of active or inactive are those of the source. Calls come from the whole dose curve; as a rule, active = well fitted inhibition curve with a large enough effect; inconclusive = small, poorly fitted or top-dose-only effect; inactive = flat fitted curve, though single readings scatter.
# Biological target: Calcium and integrin-binding protein 1 (Homo sapiens) (UniProt Q99828)
# Sequence (Q99828 whole entry, looked up): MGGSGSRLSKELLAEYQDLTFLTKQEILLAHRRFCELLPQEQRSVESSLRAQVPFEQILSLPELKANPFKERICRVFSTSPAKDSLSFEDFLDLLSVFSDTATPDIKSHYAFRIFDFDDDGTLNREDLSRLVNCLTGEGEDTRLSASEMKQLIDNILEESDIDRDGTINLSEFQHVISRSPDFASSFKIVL
# Assay: Primary qHTS for Identification of Calcium Integrin Binding Protein 1 (CIB1) Competitor (AID 1508620);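 note: GST tagged CIB1 binding a fluorescein labelled alphaIIb integrin peptide tracer; top concentration of the series differs between compounds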
# Conditions: CIB1-GST / FITC-alphaIIb peptide fluorescence polarization; series mostly up to 57.7 µM
# Text: Assay Provider: Ulhas P. Naik, PhD Sidney Kimmel Medical College Thomas Jefferson University, Philadelphia, PA Primary function of platelets is to maintain hemostasis. At the site of vascular injury, platelets adhere to adhesive proteins such as collagen and von Willebrand factor. Adherent platelets are activated and generate soluble platelet agonists such as thrombin, ADP and thromboxane A2. Following exposure of circulating platelets to these agonists, results in platelet shape change, granule secretion and activation of platelet integrin alphaIIb-beta3. Ligand binding to activated integrin alphaIIb-beta3 triggers outside-in signaling, leading to platelet aggregation, stabilization of platelet plug, and clot retraction. Upon atherosclerotic plaque rupture also causes platelet plug formation, which underlies a number of cardiovascular diseases such as myocardial infraction and stroke. A number of anti-platelet drugs such as aspirin, clopidogrel, prasugrel, vorapaxar, and eptifibatide are currently available to prevent the thrombotic complications. However, these anti-platelet agents have several limitations including inherent variability in individual responses, developing resistance, and serious bleeding side effects. For these reasons they are not suitable for long-term protection. Based on the experiences with current anti-platelet drugs, it appears that the most useful therapeutic approach is to intersect the secondary responses such as integrin outside-in signaling or recruitment of platelets by TxA2 and secreted ADP. Compounds, which can largely preserve the primary hemostatic function of platelets but inhibit secondary response will be most desired therapeutic agents for treatment of cardiovascular disease. CIB1 is a calcium integrin binding protein, which specifically interact with the alphaIIb subunit of integrin alphaIIb-beta3. Binding of CIB1 to alphaIIb regulates the outside-in signaling in platelets, which is needed for thrombus stabilization and thrombus growth. […] Therefore, we propose that discovery of a small molecule that can prevent the association of CIB1 and alphaIIb-beta3 will be a potential anti-platelet agent that can block the thrombus formation without undue effect on hemostasis. Reference: [1] Naik MU, Nigam A, Manrai P, et al. CIB1 deficiency results in impaired thrombosis: the potential role of CIB1 in outside-in signaling through integrin alpha IIb beta 3. J Thromb Haemost.
# PROTOCOL TABLES SEQUENCE No. (1, 2, 3, etc.); […] (e.g., Cells, Incubation, Reagent, etc.); VALUE and DESCRIPTION. 1; Reagent; 3 uL; Protein or buffer (4/3x) 2; Compound; 46 nL; Control inhibitor / compound library 3; Time; 15 min; Room temperature incubation 4; Reagent; 1 uL; Fluorescent labeled peptide (4x) 5; Time; 1000 rpm; Centrifuge 6; Time; 15 min; Room temperature incubation 7; Detection; Ex 480/ Em 540; ViewLux Fluorescence Read NOTES (numbers refer to sequence above) 1; Protein Mixture: C1B1-GST (final concentrations of 1 uM). […] 3; Room temperature incubation. 4; Fluorescent Labeled Peptide: FITC-aIIb (final concentration of 100 nM). Sequence of alphaIIb peptide: Acetyl-[…]-FITC (purity is 95.83%). 5; Centrifuge 1000 rpm (164 g) for 15 seconds. 6; Room temperature incubation. 7; ViewLux Fluorescent Polization Read: excitation = 480(20) / emission = 540(25) S and P; FITC Dichroic mirror.
row,Compound,Potency
1,CC(C)c1ccc2oc3nc(N)c(C(=O)O)cc3c(=O)c2c1,inactive
2,CNC[C@H](O)c1ccc(O)c(O)c1,inactive
3,O=C(O)CCNC(=O)c1ccc(N=Nc2ccc(O)c(C(=O)O)c2)cc1,inactive
4,C=CCc1cc(OC)c(O)c(C(=O)NCCO)c1,inactive
5,Cn1c(NCCN(CCO)CCCc2ccc([N+](=O)[O-])cc2)cc(=O)n(C)c1=O,inactive
6,CN(C)c1ccc(O)c2c1C[C@H]1C[C@H]3[C@H](N(C)C)C(=O)C(C(N)=O)=C(O)[C@@]3(O)C(=O)C1=C2O,inactive
7,COc1c(O)cc2c(c1O)[C@@H]1O[C@H](CO)[C@@H](O)[C@H](O)[C@H]1OC2=O,inactive
8,CCCCC(CC)COC(=O)C(C#N)=C(c1ccccc1)c1ccccc1 (stereo not given),inactive
9,CNC[C@@H](O)[C@@H](O)[C@H](O)[C@H](O)CO,inactive
10,Cc1ccc(S(=O)(=O)NC(=O)NN2CC3CCCC3C2)cc1 (stereo not given),inactive
11,CCCCN(CCCC)CCC(O)c1cc2c(Cl)cc(Cl)cc2c2cc(C(F)(F)F)ccc12 (stereo not given),inactive
12,CCCS(=O)c1ccc2nc(NC(=O)OC)[nH]c2c1 (stereo not given),inactive
13,Clc1ccc(C(Cn2ccnc2)OCc2c(Cl)cccc2Cl)c(Cl)c1 (stereo not given),inactive
14,CCOc1cc(CC(=O)N[C@@H](CC(C)C)c2ccccc2N2CCCCC2)ccc1C(=O)O,inactive
15,O=c1oc2cc(O)ccc2s1,inactive
16,Nc1ccc(S(N)(=O)=O)cc1,inactive
17,Cc1ccc(C)c(OCCCC(C)(C)C(=O)O)c1,inactive
18,O=C(NC(Cc1cc(=O)[nH]c2ccccc12)C(=O)O)c1ccc(Cl)cc1 (stereo not given),inactive
19,CC(C)c1ccc2c(c1)c(SC(C)(C)C)c(CC(C)(C)C(=O)O)n2Cc1ccc(Cl)cc1,inactive
20,Cc1cc(=O)c2c(O)c3c(O)cc(=O)c4c3c3c(cc(O)c1c23)C(C)(C)C=4O,inactive

row,Compound,Potency
1,CCCCc1ccc2nc(NC(=O)OC)[nH]c2c1,inactive
2,Cc1nc2n(c(=O)c1CCN1CCC(c3noc4cc(F)ccc34)CC1)CCCC2,inactive
3,CCCCCCCCOc1ccccc1C(=O)Nc1ccc(C(=O)OCC[N+](C)(CC)CC)cc1,inactive
4,CN(C)CCc1c[nH]c2ccc(Cn3cncn3)cc12,inactive
5,O=C1c2ccccc2-c2n[nH]c3cccc1c23,inactive
6,CS(=O)(=O)OCCCCOS(C)(=O)=O,inactive
7,COC(=O)N[C@H](C(=O)N[C@@H](Cc1ccccc1)[C@@H](O)CN(Cc1ccc(-c2ccccn2)cc1)NC(=O)[C@@H](NC(=O)OC)C(C)(C)C)C(C)(C)C,inactive
8,Nc1ncn([C@H]2C[C@H](O)[C@@H](CO)O2)c(=O)n1,inactive
9,Cc1cc(=O)oc2cc(O)ccc12,inactive
10,COc1ccc2cc([C@H](C)C(=O)O)ccc2c1,inactive
11,Cc1c(OCC(F)(F)F)ccnc1CS(=O)c1nc2ccccc2[nH]1 (stereo not given),inactive
12,CC(C)[C@H](N)C(=O)OCCOCn1cnc2c(=O)[nH]c(N)nc21,inactive
13,CC(C)Oc1ccc2c(=O)c(-c3ccccc3)coc2c1,inactive
14,O=C(O)c1cccc(-c2noc(-c3ccccc3F)n2)c1,inactive
15,COc1cc2c(N3CCN(C(=O)Nc4ccc(OC(C)C)cc4)CC3)ncnc2cc1OCCCN1CCCCC1,inactive
16,O=c1cc(N2CCOCC2)oc2c(-c3ccccc3)cccc12,inactive
17,CC1(C)C(=O)N(CCN2CCC(C(=O)c3ccc(F)cc3)CC2)c2ccccc21,inactive
18,COc1c2occc2cc2ccc(=O)oc12,inactive
19,O=C1c2c(O)cc(O)cc2OC(c2ccc(O)c(O)c2)C1O (stereo not given),inactive
20,N=C(N)c1ccc2cc(OC(=O)c3ccc(N=C(N)N)cc3)ccc2c1,inactive
